Source: PubChem BioAssay (EPA / NIEHS)
Inconclusive results are not listed. Activity calls are given as the source filed them. The calls were made as follows: active = hit-call score of the fitted dose curve at least 0.9, where 1 is the maximum; inconclusive = response in the unintended direction; inactive = score below 0.9.

assay: ACEA_ER_AUC_viability: ACEA Biosciences xCELLigence Real-Time Cell Analysis on Estrogen Receptor Agonism for Viability (AID 2283782);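 also: continuous compound exposure with impedance area under curve over 80 h; hit means loss of impedance signal meaning reduced cell growth or viability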
Procedure, shortened: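 T-47D human breast cells in phenol red-free RPMI1640 with 10% charcoal-stripped FBS were dosed with an 8-point 1:4 dilution series from 100 uM top final concentration, in duplicate. Impedance-based growth was followed for 80 h; AUC analysed versus DMSO.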

Structure (SMILES)	AC50	outcome
CC(C)CCCCCCCCCCCCCCC(=O)O	50 µM (active)	–
CC/C=C\CC/C=C/CO	50 µM (active)	–
C=C(C)C(=O)OCCOCCOCCOC(=O)C(=C)C	–	inactive
OCC(O)c1ccccc1 (stereo not drawn)	–	inactive
CCCCCCCCCCCCN1CCCCCC1=O	31.3 µM (active)	–
CS(C)=O	–	inactive
CC(=O)C(C)O (stereo not drawn)	–	inactive
O=C(Nc1ccc2c(O)c(N=Nc3ccc(N=Nc4ccc(S(=O)(=O)O)cc4)cc3)c(S(=O)(=O)O)cc2c1)c1ccccc1	–	inactive
CC(=O)OCCCc1ccccc1	–	inactive
CCOc1ccccc1O	–	inactive
COS(=O)(=O)O	–	inactive
CN(C)C(=O)Nc1ccc(Oc2ccc(Cl)cc2)cc1	–	inactive
O=C1c2ccccc2C(=O)c2c(O)ccc(O)c21	–	inactive
CC(C)CCOC(=O)c1ccccc1	–	inactive
C1=CC2C3C=CC(C3)C2C1 (stereo not drawn)	–	inactive
CC1(C)C2=CCCC(C)(C)[C@]23CC[C@H]1C3	78.4 µM (active)	–
CCOc1ccc(NC(=O)CC(C)=O)cc1	–	inactive
CC(=O)NCCO	–	inactive
C=CCN(CC=C)CC=C	61.2 µM (active)	–

Structure (SMILES)	AC50	outcome
CCCCCCC(=O)c1ccccc1	–	inactive
COc1ccccc1[N+](=O)[O-]	–	inactive
NC(=S)NNC(N)=S	–	inactive
CCCCCCC(CO)CCCC (stereo not drawn)	76.9 µM (active)	–
CCOC(=O)CCc1ccccc1	–	inactive
CCCCCCCC(=O)OCC(O)CO (stereo not drawn)	–	inactive
O=[N+]([O-])c1cccc(Cl)c1	–	inactive
NC1CCCCC1N (stereo not drawn)	77.1 µM (active)	–
CCCN(CCC)S(=O)(=O)c1ccc(C(=O)O)cc1	–	inactive
CC(C)(C)c1ccc(C(=O)O)cc1	50 µM (active)	–
C[C@H]1C[C@@H](O)CC(C)(C)C1	50 µM (active)	–
CCC(=O)OCCOc1ccccc1	–	inactive
COC(C)(C)CC(C)=O	–	inactive
CCCCCCCCCCCC(=O)OCC(O)CO (stereo not drawn)	50 µM (active)	–
CCc1ncc(C)[nH]1	–	inactive
C=CC(C)(O)CCC=C(C)C (stereo not drawn)	–	inactive
ON=C1CCCCC1	–	inactive
Oc1c(Cl)cc(Cl)c(Cl)c1Cc1c(O)c(Cl)cc(Cl)c1Cl	5.27 µM (active)	–
C=C(C)C1CC=C(C)C(=O)C1 (stereo not drawn)	68.2 µM (active)	–
